# Test results: PMC8384837, “Expanding the binding specificity for RNA recognition by a PUF domain”
# Where a chain is given by its changes, count along the chain named.
# What was measured:
# Experiment in all cases: yeast three-hybrid, YBZ-1, SC-Leu-His + 0.5 mM 3-AT, 4 days
# Conditions in all cases: tags: N-Gal4 AD-HA kept; label: inside an RPR1-promoter hybrid RNA with tandem MS2 sites; ssRNA
# PUM1 PUF domain R6-CFR = target: T1, PUM1 PUF domain R6-CFR (Homo sapiens, UniProt Q14671 828-1176, N1043C;Y1044F;Q1047R)
# T1 sequence: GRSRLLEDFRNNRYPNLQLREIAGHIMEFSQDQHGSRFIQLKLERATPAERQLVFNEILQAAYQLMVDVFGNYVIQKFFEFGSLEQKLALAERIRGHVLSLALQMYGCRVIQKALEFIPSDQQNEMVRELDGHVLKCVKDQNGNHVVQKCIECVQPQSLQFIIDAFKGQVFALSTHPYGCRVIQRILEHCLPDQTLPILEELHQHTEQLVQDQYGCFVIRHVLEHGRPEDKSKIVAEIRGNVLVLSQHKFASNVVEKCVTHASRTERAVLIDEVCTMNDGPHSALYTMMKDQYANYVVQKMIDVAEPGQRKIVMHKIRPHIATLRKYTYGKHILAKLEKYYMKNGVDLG
# Method in brief: (§1)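 Sequencing with Illumina followed PCR amplification of the repeat regions from transformants grown four days on SC-Leu (input) or SC-Leu-His + 0.5 mM 3-AT (selection). The transformants were strain YBZ-1 with a LexA–MS2 coat fusion and a HIS3 reporter, carrying Pumilio-1 PUF domain libraries and matching RNA elements. The interaction score is the log change in variant frequency from input to selection, computed in log2 with a pseudocount of 1 for absent variants.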
# PUM1 PUF domain R6-LFG = target: T2, PUM1 PUF domain R6-LFG (Homo sapiens, UniProt Q14671 828-1176, N1043L;Y1044F;Q1047G)
# T2 sequence: T1 sequence with C216L, R220G
# Method in brief: as §1
# PUM1 PUF domain R8-GFR = PUM1 PUF domain R8-GFR (Homo sapiens, UniProt Q14671 828-1176, N1122G;Y1123F;Q1126R)
# Method in brief: as §1
# PUM1 PUF domain R5-KPV = PUM1 PUF domain R5-KPV (Homo sapiens, UniProt Q14671 828-1176, C1007K;R1008P;Q1011V)
# Method in brief: as §1
# PUM1 PUF domain R5-RKG = PUM1 PUF domain R5-RKG (Homo sapiens, UniProt Q14671 828-1176, C1007R;R1008K;Q1011G)
# Method in brief: as §1
# PUM1 PUF domain R5-SRK = PUM1 PUF domain R5-SRK (Homo sapiens, UniProt Q14671 828-1176, C1007S;Q1011K)
# Method in brief: as §1
# PUM1 PUF domain R5-SRV = PUM1 PUF domain R5-SRV (Homo sapiens, UniProt Q14671 828-1176, C1007S;Q1011V)
# Method in brief: as §1
# PUM1 PUF domain R5-PLD = PUM1 PUF domain R5-PLD (Homo sapiens, UniProt Q14671 828-1176, C1007P;R1008L;Q1011D)
# Method in brief: as §1
# PUM1 PUF domain R3-LYE = PUM1 PUF domain R3-LYE (Homo sapiens, UniProt Q14671 828-1176, C935L;R936Y;Q939E)
# Method in brief: as §1
# PUM1 PUF domain R3-WFS = PUM1 PUF domain R3-WFS (Homo sapiens, UniProt Q14671 828-1176, C935W;R936F;Q939S)
# Method in brief: as §1
sequence,measurement,setting,value
GGCUAGAACUAGUGGAUCCCCCGGCGCCCGGCGGCUCGAGCCCGGGUAAGUGAAAAUAGUCUGCAUGCCGCCGGGCGCCAUGCCUGCAGGUCGACUCUAGAAAACAUG,binding signal,PUM1 PUF domain R6-CFR,4.42 log2 enrichment (interaction score)
same,binding signal,PUM1 PUF domain R6-LFG,5.7 log2 enrichment (interaction score)
GGCUAGAACUAGUGGAUCCCCCGGCGCCCGGCGGCUCGAGCCCGGGUAAGCGUAAAUAGUCUGCAUGCCGCCGGGCGCCAUGCCUGCAGGUCGACUCUAGAAAACAUG,binding signal,PUM1 PUF domain R8-GFR,4.51 log2 enrichment (interaction score)
GGCUAGAACUAGUGGAUCCCCCGGCGCCCGGCGGCUCGAGCCCGGGUAAGUGUCAAUAGUCUGCAUGCCGCCGGGCGCCAUGCCUGCAGGUCGACUCUAGAAAACAUG,binding signal,PUM1 PUF domain R5-KPV,3.85 log2 enrichment (interaction score)
same,binding signal,PUM1 PUF domain R5-RKG,2 log2 enrichment (interaction score)
same,binding signal,PUM1 PUF domain R5-SRK,2.72 log2 enrichment (interaction score)
GGCUAGAACUAGUGGAUCCCCCGGCGCCCGGCGGCUCGAGCCCGGGUAAGUGUGAAUAGUCUGCAUGCCGCCGGGCGCCAUGCCUGCAGGUCGACUCUAGAAAACAUG,binding signal,PUM1 PUF domain R5-SRV,2.79 log2 enrichment (interaction score)
same,binding signal,PUM1 PUF domain R5-SRK,3.42 log2 enrichment (interaction score)
GGCUAGAACUAGUGGAUCCCCCGGCGCCCGGCGGCUCGAGCCCGGGUAAGUGUUAAUAGUCUGCAUGCCGCCGGGCGCCAUGCCUGCAGGUCGACUCUAGAAAACAUG,binding signal,PUM1 PUF domain R5-KPV,1.4 log2 enrichment (interaction score)
same,binding signal,PUM1 PUF domain R5-RKG,2.88 log2 enrichment (interaction score)
same,binding signal,PUM1 PUF domain R5-SRK,5.28 log2 enrichment (interaction score)
GGCUAGAACUAGUGGAUCCCCCGGCGCCCGGCGGCUCGAGCCCGGGUAAGUGCAAAUAGUCUGCAUGCCGCCGGGCGCCAUGCCUGCAGGUCGACUCUAGAAAACAUG,binding signal,PUM1 PUF domain R6-CFR,6.28 log2 enrichment (interaction score)
GGCUAGAACUAGUGGAUCCCCCGGCGCCCGGCGGCUCGAGCCCGGGUAAGUGUAAAUAGUCUGCAUGCCGCCGGGCGCCAUGCCUGCAGGUCGACUCUAGAAAACAUG,binding signal,PUM1 PUF domain R6-CFR,4.59 log2 enrichment (interaction score)
same,binding signal,PUM1 PUF domain R5-PLD,2.61 log2 enrichment (interaction score)
same,binding signal,PUM1 PUF domain R8-GFR,4.66 log2 enrichment (interaction score)
same,binding signal,PUM1 PUF domain R3-LYE,3.76 log2 enrichment (interaction score)
same,binding signal,PUM1 PUF domain R5-RKG,0.47 log2 enrichment (interaction score)
same,binding signal,PUM1 PUF domain R5-SRV,0.54 log2 enrichment (interaction score)
same,binding signal,PUM1 PUF domain R5-SRK,3.38 log2 enrichment (interaction score)
GGCUAGAACUAGUGGAUCCCCCGGCGCCCGGCGGCUCGAGCCCGGGUAAGUGUAAUUAGUCUGCAUGCCGCCGGGCGCCAUGCCUGCAGGUCGACUCUAGAAAACAUG,binding signal,PUM1 PUF domain R3-WFS,2.63 log2 enrichment (interaction score)
